Sampled rows, rich in hits. Any-hit rate of the full collection: about 4.1%.
hcDAF12 agonist = H. contortus DAF-12 nuclear receptor activators, primary screen, cell-based, luminescence, HEK293, lit1-tk-luc reporter | 370,000 tested, 1.4% active | HEK293 hcDAF-12 lit1-tk-luc reporter; 0% DMSO, 100% Δ7-dafachronic acid | activation, % at 6.8 µM | AID 652067, 2013;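 active = activation above the mean of all tested compounds plus 3 SD, cut at about 5.5% in these data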;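 also: 100% = response to 3 µM Δ7-dafachronic acid high control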
DAX1 inh-1 = DAX1 (NR0B1) inhibitors, primary screen, cell-based, HEK293, Gal4-DAX1, luciferase luminescence; Nuclear receptor subfamily 0 group B member 1 (Homo sapiens), P51843; HEK293 Gal4-DAX1 luciferase reporter; inhibition, % at 6.75 µM; 340,000 tested, 0.99% active; AID 504766, 2011;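 active = inhibition above the mean over all tested compounds plus 3 SD, cut at about 4.2% in these data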;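 also: 0% = DAX1-transfected cells with DMSO and 100% = empty-vector control cells with DMSO; inhibition shows as a rise in luminescence from relieved DAX1 repression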
DAX1 inh-2 = DAX1 (NR0B1) inhibitors on StAR promoter, primary screen, cell-based, luminescence, SF-1 (NR5A1), full-length DAX-1; HEK293T StAR-luciferase reporter, SF-1/DAX-1 repression relief; inhibition, % at 6.8 µM; 370,000 tested, 1.1% active; AID 652010, 2013;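 active = inhibition above the mean over all tested compounds plus 3 SD, cut at about 3.6% in these data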;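 also: 0% = DAX-1 cells with DMSO and 100% = cells lacking DAX-1 with DMSO; higher inhibition means more luminescence from relief of DAX-1 repression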
hgDAF-12 ag = H. glycines DAF-12 receptor agonists, primary screen, cell-based, luminescence, HEK293, GAL4 fusion, UAS-luciferase; HEK293 GAL4-hgDAF12 UAS-luciferase reporter, agonist luminescence; normalized to butyrate control; activation, % at 6.8 µM; 370,000 tested, 1.8% active;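 active = activation above a cutoff set at the mean of all screened compounds plus 3 SD, cut at about 10% in these data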;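 also: 0% = DMSO wells and 100% = sodium butyrate wells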
ssDAF-12 act = S. stercoralis DAF-12 nuclear receptor activators, primary screen, cell-based, luminescence, HEK293, GRIP1 co-expression, lit1-tk-luc | HEK293 ssDAF-12/GRIP1 lit1-tk-luc reporter; % of 3 µM dafachronic acid response | Nuclear hormone receptor DAF-12 (Strongyloides stercoralis) | activation, % at 6.8 µM | 370,000 tested, 1% active;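 active = activation above the mean over all tested compounds plus 3 SD, cut at about 0.9% in these data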;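 also: 0% = DMSO-only wells and 100% = 3 µM delta7-dafachronic acid wells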
LXRb hcDAF ctr = LXR agonists, Gal4 luciferase reporter, confirmation, counter-screen for hcDAF-12 agonist project, cell-based, luminescence, HEK293, H. contortus campaign; shares compounds with hcDAF12 agonist; HEK293 Gal4-LXR tk-luc reporter, 24 h; normalized: DMSO 0%, positive control 100%; activation, % at 6.8 µM; 3,400 tested, under 10 active;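 active = mean percent activation of the reporter above a cutoff set as the average over tested compounds plus their standard deviation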
Target sequence (P55055 whole entry, looked up, the tested form may be a part): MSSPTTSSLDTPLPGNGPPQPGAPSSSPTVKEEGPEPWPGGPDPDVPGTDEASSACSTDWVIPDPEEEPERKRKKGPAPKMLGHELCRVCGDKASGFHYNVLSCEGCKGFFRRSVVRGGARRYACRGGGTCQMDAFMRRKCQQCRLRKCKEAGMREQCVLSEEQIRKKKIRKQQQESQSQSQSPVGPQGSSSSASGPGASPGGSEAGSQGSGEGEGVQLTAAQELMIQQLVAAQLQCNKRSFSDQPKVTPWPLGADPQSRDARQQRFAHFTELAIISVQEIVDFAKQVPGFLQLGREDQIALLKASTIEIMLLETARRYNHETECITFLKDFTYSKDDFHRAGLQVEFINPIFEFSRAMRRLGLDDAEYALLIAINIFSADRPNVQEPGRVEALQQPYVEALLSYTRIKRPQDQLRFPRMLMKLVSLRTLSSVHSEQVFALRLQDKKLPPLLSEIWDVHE
hcDAF12 ag = H. contortus DAF-12 receptor agonists, confirmation, cell-based, luminescence, HEK293, lit1-tk-luc, triplicate; activation, % at 6.8 µM; AID 743032, 2013; 3,400 tested, 61% active; HEK293 hcDAF-12 lit1-tk-luc reporter; % of Δ7-dafachronic acid response; shares compounds with hcDAF12 agonist;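 active = mean activation across triplicate tests above the threshold derived from the earlier primary screen, cut at about 5.5% in these data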;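 also: 0% = DMSO only wells and 100% = 3 µM Δ7-dafachronic acid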
Starred values were filed as active, the others as inactive; ! = repeats disagree.

Screening Fc1ccc(F)c(C2=NNC(=Nc3ccccc3F)SC2)c1 returned hcDAF12 agonist 8.6*, DAX1 inh-1 3, DAX1 inh-2 3, hgDAF-12 ag 13*, ssDAF-12 act 2.7*, LXRb hcDAF ctr 1 and hcDAF12 ag 8.1*.
CCOC(=O)c1cnn(-c2ncnc3sc4c(c23)CCC4)c1N was read as hcDAF12 agonist 7.3*, DAX1 inh-1 0, DAX1 inh-2 0, hgDAF-12 ag 2, ssDAF-12 act 1, LXRb hcDAF ctr 0 and hcDAF12 ag 4.
Cc1ccc(CNC(=O)OC(C)(C)C)c(/C=C/S(=O)(=O)NCc2ccc(F)cc2)c1 was read as hcDAF12 agonist -3, DAX1 inh-2 -2, hgDAF-12 ag -1 and ssDAF-12 act -1.
Screening CC(C)[C@H](NC(=O)[C@@H]1Cc2ccccc2CN1)C(=O)Nc1ccc2c(c1)OCO2 returned hcDAF12 agonist -1, DAX1 inh-1 1, DAX1 inh-2 1, hgDAF-12 ag 3 and ssDAF-12 act 0.
`CCc1ccc(-c2nc(-c3ccncc3)no2)cc1` gave hcDAF12 agonist 8.2*, DAX1 inh-1 1, DAX1 inh-2 3, hgDAF-12 ag 11*, ssDAF-12 act 1, LXRb hcDAF ctr 2 and hcDAF12 ag 8.3*.
Cc1ccc(NC(=O)c2noc3c2CCCCC3)cc1 was read as hcDAF12 agonist 10*, DAX1 inh-1 2, DAX1 inh-2 3, hgDAF-12 ag 11*, ssDAF-12 act 1.2*, LXRb hcDAF ctr 2 and hcDAF12 ag 8.2*.
Screening c1ccc(-c2ccc(-c3ccccn3)s2)nc1 returned hcDAF12 agonist 15*, DAX1 inh-1 4.7*, DAX1 inh-2 2, hgDAF-12 ag 13*, ssDAF-12 act 3.8*, LXRb hcDAF ctr 1 and hcDAF12 ag 13*.
Screening CSc1nc(-c2ccc(C)cc2)nc(N)c1C#N returned hcDAF12 agonist 8.5*, DAX1 inh-1 3, DAX1 inh-2 1, hgDAF-12 ag 4, ssDAF-12 act 2.2*, LXRb hcDAF ctr 1 and hcDAF12 ag 7.8*.
`COc1ccc(-n2c(SCC(=O)Nc3ccc4c(c3)OCCO4)nnc2-c2ccccc2)cc1` gave hcDAF12 agonist -1, DAX1 inh-2 -1, hgDAF-12 ag -2 and ssDAF-12 act -1.
Cc1ccccc1N=C1Nc2ccccc2N[C@]12C[C@H]1CCC(=O)N3CC[C@@H](C2)[C@@H]13 was read as hcDAF12 agonist 3, DAX1 inh-1 0, DAX1 inh-2 1, hgDAF-12 ag 2 and ssDAF-12 act 0.
`C#CCNC(=O)C[C@H]1C[C@@]2(C(=O)OC)C(=C[C@H](C(C)C)O[C@@H]2C2CC2)N(Cc2ccccc2)C1=O` gave hcDAF12 agonist -1, DAX1 inh-2 0, hgDAF-12 ag 0 and ssDAF-12 act -1.
Screening Cn1c(NC(=S)Nc2ccccc2)nc2ccccc21 returned hcDAF12 agonist 7.9*, DAX1 inh-1 0, DAX1 inh-2 2, hgDAF-12 ag 11*, ssDAF-12 act 1, LXRb hcDAF ctr 1 and hcDAF12 ag 5.
C/C(=N\Nc1nc2ccccc2[nH]1)c1cc2ccccc2o1 was read as hcDAF12 agonist 7.4*, DAX1 inh-1 0, DAX1 inh-2 2, hgDAF-12 ag 8, ssDAF-12 act 0, LXRb hcDAF ctr 1 and hcDAF12 ag 8.7*.
For CC(=O)c1sc(NC(=O)c2oc3ccc(F)cc3c2C)nc1C the results were hcDAF12 agonist 6.9*, DAX1 inh-1 2, DAX1 inh-2 3, hgDAF-12 ag 3, ssDAF-12 act 0, LXRb hcDAF ctr 1 and hcDAF12 ag 4.
For Cc1cccc(/C(N)=N/OC(=O)c2ccc(F)cc2)c1 the results were hcDAF12 agonist 7.2*, DAX1 inh-1 3, DAX1 inh-2 2, hgDAF-12 ag 13*, ssDAF-12 act 1, LXRb hcDAF ctr 1 and hcDAF12 ag 3.
Screening O=C1c2cccc3cccc(c23)C(=O)N1CCc1ccccc1 returned hcDAF12 agonist 14*, DAX1 inh-1 1, DAX1 inh-2 2, hgDAF-12 ag 8, ssDAF-12 act 2.1*, LXRb hcDAF ctr 1 and hcDAF12 ag 9.4*.
Screening O=C(CCCCCn1c(=S)[nH]c2cc3c(cc2c1=O)OCO3)N1CCN(c2ccccc2)CC1 returned hcDAF12 agonist 6.8*, DAX1 inh-1 0, DAX1 inh-2 -1, hgDAF-12 ag 2, ssDAF-12 act -1, LXRb hcDAF ctr 0 and hcDAF12 ag -1.
CNc1ccccc1-c1nc2ccccc2n(C)c1=O was read as hcDAF12 agonist 2, DAX1 inh-1 0, DAX1 inh-2 -1, hgDAF-12 ag 0 and ssDAF-12 act -1.
O=C(NC1CCCCN(Cc2cccc(C(F)(F)F)c2)C1=O)c1ccc(-c2ccccc2)cc1 (stereo not drawn) was read as hcDAF12 agonist -3, DAX1 inh-2 -2, hgDAF-12 ag -1 and ssDAF-12 act -1.
CCOc1ncccc1-c1nc(-c2cccs2)no1 was read as hcDAF12 agonist 9.8*, DAX1 inh-1 2, DAX1 inh-2 0, hgDAF-12 ag 4, ssDAF-12 act 0, LXRb hcDAF ctr 0 and hcDAF12 ag 9.2*.
`CCCCCCCCN1C(=O)[C@@H](CC(=O)N2CCOCC2)C[C@@]2(C(=O)OC)C1=C[C@H](C(C)C)O[C@@H]2C1CC1` gave hcDAF12 agonist 1, DAX1 inh-2 0, hgDAF-12 ag -2 and ssDAF-12 act -1.
COC(=O)c1[nH]c2ccccc2c1CN1CCOCC1 was read as hcDAF12 agonist 7.5*, DAX1 inh-1 -1, DAX1 inh-2 0, hgDAF-12 ag 2, ssDAF-12 act -1, LXRb hcDAF ctr 0 and hcDAF12 ag 2.
For O=C(CN1CCCCCC1)N/N=C/c1ccc2ccccc2c1 the results were hcDAF12 agonist 8.1*, DAX1 inh-1 1, DAX1 inh-2 1, hgDAF-12 ag 4, ssDAF-12 act 0, LXRb hcDAF ctr 0 and hcDAF12 ag 2.
